In PubChem BioAssay (NCI):
Compounds without any hit were thinned out: in the full panel of roughly 83,000, 20% have a hit.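 Single-concentration screen, 48 h exposure, 96-well plates. Endpoint: percent growth. Below 10 = active.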 Unmarked numbers belong to inactive results. Active and inactive are the calls of the source.

Columns and labels:
Assay in all cases: NCI-60 one-dose screen, 48 h (100 = growth as untreated, 0 = no growth, -100 = all killed)
Details in all cases: 10 µM unless noted
SK-MEL-2 melanoma = tested on: SK-MEL-2 melanoma
EKVX NSCLC = tested on: EKVX NSCLC
SN12C renal = tested on: SN12C renal
UO-31 renal = tested on: UO-31 renal
ACHN renal = tested on: ACHN renal
CAKI-1 renal = tested on: CAKI-1 renal
A498 renal = tested on: A498 renal
CCRF-CEM leukemia = tested on: CCRF-CEM leukemia
MOLT-4 leukemia = tested on: MOLT-4 leukemia
TK-10 renal = tested on: TK-10 renal

Structure (SMILES)	growth (SK-MEL-2 melanoma)	growth (EKVX NSCLC)	growth (SN12C renal)	growth (UO-31 renal)	growth (ACHN renal)	growth (CAKI-1 renal)	growth (A498 renal)	growth (CCRF-CEM leukemia)	growth (MOLT-4 leukemia)	growth (TK-10 renal)
O=C(COCc1c(-c2ccccc2)no[n+]1[O-])Nc1ccc(C(=O)/C=C/c2ccc3c(c2)OCO3)cc1	134%	108%	102%	87.4%	94.6%	91.7%	111%	82.4%	77.2%	–
CCCN(CCC)CN(CCC)CCC	108%	98.8%	–	84.8%	102%	96.3%	91.8%	–	97.1%	106%
C=CC[N+]1(CCO)CCN=C1CCCCCCCCCCCCC (configuration not stated)	-64.2% (active)	-29.4% (active)	–	-60.7% (active)	-91.9% (active)	-47.7% (active)	82.6%	-40.6% (active)	–	-87% (active)
COc1cc(/C=C2\CN(C(=O)CCN3CCC(=NO)CC3)C/C(=C\c3cc(OC)c(OC)c(OC)c3)C2=O)cc(OC)c1OC	-26.9% (active)	-36.1% (active)	-9.11% (active)	-96.2% (active)	-44.2% (active)	–	-87.2% (active)	-37.3% (active)	2.41% (active)	-69.2% (active)
C=CCSc1nnc(-c2ccc(C(C)(C)C)cc2)n1-c1cccc(C(F)(F)F)c1	46.7%	22.2%	29.4%	–	36.3%	32.3%	84.7%	24.2%	21.8%	51.1%
CCN(CC)CCCNc1cccc2c(SCc3ccccc3)ccnc12	114%	63.5%	–	-9.99% (active)	102%	58.8%	75.7%	-26.1% (active)	-24.2% (active)	63.7%
CC#Cc1nc2ccccc2c(=O)[nH]1	45.4%	–	35.3%	22.9%	28.8%	54.5%	-44.8% (active)	19.6%	–	48%
CCN(CC)c1ccc(CNc2cc(C)nc3ccc(OC)cc23)cc1	79.2%	25.7%	–	3.78% (active)	78.1%	–	17%	23.3%	4.46% (active)	71.1%
COc1nc2c(cc1S(=O)(=O)c1ccccc1)CCc1c-2cnn1-c1ccc(Cl)cc1	97.2%	90.4%	–	99.3%	102%	90.8%	82.4%	84.2%	86.3%	110%
O=C(CN1CCN(c2cc3c(cc2F)c(=O)c(C(=O)O)cn3C2CC2)CC1)Nc1nc(-c2ccccc2)cs1	94.6%	91.4%	71.2%	81.7%	89.5%	–	65.2%	79.1%	89%	82.9%
CCN(CC)CC(C)Nc1ccc([N+](=O)[O-])c2sc3ccccc3c(=O)c12 (configuration not stated)	26.8%	34.5%	37.2%	0.595% (active)	7.58% (active)	–	29.8%	15.2%	-24% (active)	49.5%
Cc1cc2c(cc1C)NC1=C(N2)OC(c2c3ccccc3cc3ccccc23)C1=O (configuration not stated)	31%	22.2%	14.3%	–	29%	42.5%	142%	20.5%	24.8%	107%
COc1ccc2nc(NC(=O)c3cccnc3Nc3cc(OC)c(OC)c(OC)c3)sc2c1	48%	36.3%	18.5%	–	58%	5.14% (active)	-64.4% (active)	48.6%	56.7%	–
COc1cc(-c2c3c(nc4c2c(C)nn4-c2ccccc2)-c2ccccc2C(=O)C3=O)cc(OC)c1OC	72.3%	98.3%	90.5%	73.1%	82.3%	74.4%	83.7%	54.4%	52.5%	–
CC(C)(C)c1nn(-c2ccccc2)c2c1CC1(CN2Cc2ccc3c(c2)OCO3)C(=O)c2ccccc2C1=O	115%	119%	96.5%	104%	89.9%	98.9%	106%	85.2%	–	–
COc1nc2c(cc1S(=O)(=O)c1ccccc1)CCc1c-2cnn1Cc1ccccc1	74.3%	36.1%	–	39.4%	71.7%	–	17.6%	68.7%	44.9%	61%
COc1c(C2CC(=O)Nc3c2cnn3Cc2ccco2)cc2c(c1OC)OCO2 (configuration not stated)	46.3%	–	32.5%	59.4%	40.2%	36.9%	-2.53% (active)	10.1%	–	73.9%

Structure (SMILES)	growth (SK-MEL-2 melanoma)	growth (EKVX NSCLC)	growth (SN12C renal)	growth (UO-31 renal)	growth (ACHN renal)	growth (CAKI-1 renal)	growth (A498 renal)	growth (CCRF-CEM leukemia)	growth (MOLT-4 leukemia)	growth (TK-10 renal)
CN1/C(=C\C=C\C2=[N+](C)c3ccccc3C2(C)C)C(C)(C)c2ccccc21	-56.6% (active)	13.3%	–	8.16% (active)	1.47% (active)	23%	1.83% (active)	7.62% (active)	-12.6% (active)	5.75% (active)
COc1cc(-c2nc3ccccc3s2)ccc1NC(=O)COc1ccc(Cl)cc1	78.5%	57.4%	58.6%	47.3%	40%	–	–	98.5%	86%	35.6%
O=C1C=CC(Nc2ccccc2[N+](=O)[O-])C1Nc1ccccc1[N+](=O)[O-] (configuration not stated)	67.9%	-97.1% (active)	36.9%	–	-96% (active)	-24.3% (active)	96.8%	10.5%	29.4%	-45.3% (active)
COc1ccc(C2CC(=O)Nc3c2c(C)nn3-c2nc3ccccc3[nH]2)cc1 (configuration not stated)	100%	–	103%	34.3%	99.1%	101%	41.6%	10.1%	-44.6% (active)	116%
COc1ccc(C(=O)c2sc3nc4c(cc3c2N)CCCC4)cc1OC	25.3%	–	62.8%	55.7%	63%	57.9%	34.9%	28.9%	6.5% (active)	83%
CN1CCCCC1CCN1c2ccccc2Sc2ccc(Cl)cc21 (configuration not stated)	71.2%	–	71.8%	30.1%	58.2%	59.9%	74.9%	39.3%	41%	69.3%
Cc1cc(N/N=C/c2nc(-c3ccc(Cl)cc3)oc2C)c2cc(Br)ccc2n1	108%	–	20.5%	55.9%	75.8%	90%	92.6%	4.11% (active)	15%	25.2%
Cc1csc2ccc(Cl)cc12	99.7%	–	93.1%	81.6%	95.5%	96.9%	119%	108%	112%	99.4%
Cc1cc(Nc2nc(-c3cccnc3)nc3ccccc23)n[nH]1	38.8%	–	58.9%	60.4%	38%	2.35% (active)	-19.7% (active)	57.3%	89.5%	59.8%
CCOC(=O)c1c2c(n3ccc(NC(=O)CCN4CCOCC4)cc13)C(=O)c1ncccc1C2=O	30.9%	–	24.2%	36%	16.5%	21.5%	56.2%	19.3%	18.6%	47%
CNCc1cccc2c1OCCOCCOCCN(C)S(=O)(=O)c1ccc(cc1)-c1cnc(N)c(n1)C(=O)N2	56.7%	–	37%	36.5%	22.1%	44.6%	36.7%	-23.6% (active)	0.352% (active)	53.3%
O=C(NC(Cc1ccccc1)C(=O)CCl)OCc1ccccc1 (configuration not stated)	8.62% (active)	–	56.7%	59.6%	72%	48.2%	98.7%	-4.62% (active)	12.2%	84.8%
CCOC(=O)c1ccc2c(c1)nc(/C=C/c1ccc(Cl)cc1)n2-c1cc(C(C)(C)C)[nH]n1	79.6%	–	74.6%	46.8%	23.8%	92.3%	58.7%	13.5%	-2.76% (active)	60%
COC1C/C(=N\O)C2OC(c3ccccc3)OCC2O1 (configuration not stated)	93.3%	–	104%	87.2%	108%	97.9%	89.9%	96.1%	97.6%	112%
CCCCNC(=O)NS(=O)(=O)c1ccc(N2N=C(c3cc(C)ccc3C)CC2c2cc(OC)c(OC)c(OC)c2)cc1 (configuration not stated)	54.9%	–	73.7%	32.2%	63.6%	39%	34.6%	55.1%	30.9%	74.5%
O=c1c2cccc3c(Nc4ccccn4)ccc(c32)c2nc3ccccc3n12	80.5%	–	71.7%	46.6%	76.1%	51.8%	92.3%	51.8%	61.8%	65.8%
COc1ccc(-n2c(C)nc3c(c(C)nn3-c3ccccc3)c2=O)cc1	36.4%	–	42%	44.3%	29.2%	34.4%	-27.8% (active)	8.6% (active)	12.2%	55.4%
